# PubChem BioAssay (EPA / NIEHS)
# Records with an inconclusive call do not appear. The source made the active and inactive calls. The calls were made as follows, unless noted: active = hit-call score of the fitted dose curve at least 0.9, where 1 is the maximum; inconclusive = response in the unintended direction; inactive = score below 0.9.
# Columns and labels:
# SERPINA7 (gene 6906) = test: CCTE_GLTED_hTBG: CCTE's human Thyroxine-binding Globulin (TBG) Inhibition Assay, Great Lakes Toxicology and Ecology Division (GLTED) Lab (AID 2284343);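 also: active chemicals lower fluorescence versus DMSO baseline by displacing probe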
# Method in brief: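 Fluorescence (ex 380/em 475) reports ANSA displaced from human TBG after a 2 h incubation with test chemical, without cells. Loss of signal indicates displacement, with DMSO serving as baseline.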
# [1] = IUF_NPC1_cytotoxicity_72hr: Cytotoxicity Assessment at 72 hours in the Leibniz Research Institute for Environmental Medicine (IUF) Neural Progenitor Cell Proliferation Assay (NPC1) (AID 2284332);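 also: rising LDH signal means more cytotoxicity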
# Method in brief: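 LDH in supernatant, resazurin→resorufin fluorescence (RFU), 72 h exposure, no re-dosing. Cells: primary hNPC spheres, one per well, EGF+FGF medium, 37C/5% CO2, pH 7.2-7.6. Fit: positive direction vs baseline and dynamic range.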
# [2] = CCTE_Mundy_HCI_iCellGluta_NOG_NeuronCount: CCTE's Neurite Outgrowth Assay in iCellGluta cells for Neuron Count, Mundy Lab (AID 2284340);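 also: cells fixed about 48 h after compound addition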
# Method in brief: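 Neuron count read by automated high-content imaging of Hoechst 33342 and betaIII-tubulin/Alexa Fluor-488 labelling in human iPSC glutamatergic neurons. Activity fitted relative to DMSO.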
# [3] = CCTE_Mundy_HCI_iCellGluta_NOG_NeuriteCount: CCTE's Neurite Outgrowth Assay in iCellGluta cells for Neurite Count, Mundy Lab (AID 2284342);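 also: chemical exposure about 48 hours starting 2 hours after plating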
# [4] = CCTE_Padilla_ZF_Score.Craniofacial: CCTE's 144 Hour Post-fertilization zebrafish Assay Score for Craniofacial Malformation, Padilla Lab (AID 2284405; active = hit-call score of the fitted dose curve at least 0.9, where 1 is the maximum; inactive = score below 0.9)
# Method in brief: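 Craniofacial defects were scored at 6 dpf by two blinded observers using stereomicroscopy. Exposure of wild-type embryos began at 6–8 hpf in sealed wells of 10% Hanks' solution at 26C, with chemical removed by rinsing at 5 dpf.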
# [5] = CCTE_Padilla_ZF_Score.Edema: CCTE's 144 Hour Post-fertilization zebrafish Assay Score for Edema Malformation, Padilla Lab (AID 2284406; active = hit-call score of the fitted dose curve at least 0.9, where 1 is the maximum; inactive = score below 0.9)
# Method in brief: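 Edema scored at 6 dpf by two blinded observers under a stereo microscope, in single outbred wild-type larvae exposed from 6-8 hpf in sealed wells (Hanks', 26C, 14:10 h light) and chemical-free after a 5 dpf rinse.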
# [6] = CCTE_Padilla_ZF_Score.Spine: CCTE's 144 Hour Post-fertilization zebrafish Assay Score for Spine Malformation, Padilla Lab (AID 2284407; active = hit-call score of the fitted dose curve at least 0.9, where 1 is the maximum; inactive = score below 0.9)
# Protocol: CCTE_Padilla_ZF_Phenotype_Score is a whole embryo, multiplexed assay using zebrafish ova exposed for 144 hours post fertilization on a 96-well plate.CCTE_Padilla_ZF_Score.Spine is one of one assay component(s) measured or calculated from the CCTE_Padilla_ZF_Phenotype_Score assay. It is designed to make measurements of zebrafish development as detected with brightfield microscopy of developing zebrafish embryos.Data from the assay component CCTE_Padilla_ZF_Score.Spine was analyzed into 1 assay endpoints. This assay endpoint, CCTE_Padilla_ZF_Score.Spine, was analyzed in the positive analysis fitting direction relative to DMSO as the negative control and baseline of activity. Using a type of viability reporter, gain-of-signal activity can be used to understand changes in developmentals as they relate to the whole embryo. To generalize the intended target to other relatable targets, this assay endpoint is annotated to the zebrafish development intended target family, where the subfamily is body axis morphogenesis.
# Zebrafish husbandry: Wild type adult zebrafish (Danio rerio; undefined outbred stock obtained from Aquatic Research Organisms, Hampton, NH, 03842) were housed in an AAALAC-approved animal facility at 28C with a 14:10 h light: dark cycle (lights on at 08:30 h). Adult fish (2-3 females per male; density = 15-20 adults per tank) were kept in one of several 9-liter (L) flow-through colony tanks (Aquaneering Inc., San Diego, CA). All adults in a colony tank were placed in a 2 L (static) breeding tank (Aquatic Habitats, Apopka, FL) one hour prior to light onset. Typically, adults from two to three colony tanks were mated on the same day. Two hours after light onset the adults were returned to the colony tank. […]
# [7] = CCTE_Padilla_ZF_Score.Swim_bladder: CCTE's 144 Hour Post-fertilization zebrafish Assay Score for Swim Bladder Malformation, Padilla Lab (AID 2284408; active = hit-call score of the fitted dose curve at least 0.9, where 1 is the maximum; inactive = score below 0.9)
# Method in brief: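 Swim bladder inflation scored at 6 dpf by two blinded observers under a stereo microscope. Exposure ran from 6–8 hpf in sealed wells of 10% Hanks' at 26C, with rinsing at 5 dpf; DMSO served as baseline.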
# [8] = CCTE_Padilla_ZF_Score.Position: CCTE's 144 Hour Post-fertilization zebrafish Assay Score for Position, Padilla Lab (AID 2284409; active = hit-call score of the fitted dose curve at least 0.9, where 1 is the maximum; inactive = score below 0.9)
# Method in brief: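 Wild-type zebrafish embryos (with chorions) exposed singly from 6–8 hpf in sealed wells of Hanks' solution at 26C, rinsed at 5 dpf. At 6 dpf, blinded assessors scored abnormal water-column position by brightfield stereomicroscopy, relative to DMSO.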
# [9] = TAMU_PeakParms_SingleDonor1434_Asystole: Texas A&M University (TAMU) 1.5-hr Human Induced Pluripotent Stem Cell (iPSC)-derived Cardiomyocytes Calcium (Ca+2) Flux Assay for Cardiotoxicity: Asystole (quiescence of beating) (AID 2284328)
# Method in brief: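 Donor 1434 iPSC-cardiomyocytes exposed 90 min at 37C, 5% CO2, to 0.2, 1, 10 and 100 uM in 0.5% DMSO. Ca2+ dye fluorescence gave average peak frequency; POD is EC95, a 95% beat-rate drop versus controls.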
compound,measurement,setting,value
CCCCCCCC/C=C\CCCCCCCC(=O)O,AC50,SERPINA7 (gene 6906),8.56 µM (active)
Nc1ncn([C@@H]2O[C@H](CO)[C@@H](O)[C@H]2O)c(=O)n1,outcome,[1],inactive
same,outcome,[2],inactive
same,outcome,[3],inactive
CC1=NN(c2cc(S(=O)(=O)O)ccc2Cl)C(=O)C1N=Nc1ccccc1 (centres undefined),outcome,SERPINA7 (gene 6906),inactive
Cc1ccc(C(C)c2ccc(C)c(C)c2)cc1C,AC50,SERPINA7 (gene 6906),1.8 µM (active)
FC(F)=C(F)OC(F)(F)C(F)(F)C(F)(F)F,outcome,[4],inactive
same,outcome,[5],inactive
same,outcome,[6],inactive
same,outcome,[7],inactive
same,outcome,[8],inactive
CC1(C)S[C@@H]2[C@H](NC(=O)COc3ccccc3)C(=O)N2[C@H]1C(=O)O,outcome,[1],inactive
same,outcome,[3],inactive
CCCCC(CC)CCC(CC(C)C)OS(=O)(=O)O (centres undefined),AC50,SERPINA7 (gene 6906),11.1 µM (active)
O=c1cc(-c2ccccc2)oc2ccccc12,AC50,SERPINA7 (gene 6906),18.5 µM (active)
O=C(O)CCCC[C@@H]1SC[C@@H]2NC(=O)N[C@@H]21,outcome,[9],inactive
CN(C)c1ccc(N=Nc2ccccc2C(=O)O)cc1,AC50,SERPINA7 (gene 6906),25.6 µM (active)
CCCCCCCCCCCCCOP(=O)(O)O,AC50,SERPINA7 (gene 6906),2.24 µM (active)
CC(C)(C)c1ccc(OC(=O)c2ccccc2O)cc1,AC50,SERPINA7 (gene 6906),1.69 µM (active)
CCOC(F)(F)C(F)(F)C(F)(F)C(F)(F)F,outcome,[4],inactive
same,outcome,[5],inactive
same,outcome,[6],inactive
same,outcome,[7],inactive
same,outcome,[8],inactive
N[C@H]1C(O)O[C@H](CO)[C@H](O)[C@@H]1O (some centres undefined),outcome,[2],inactive
same,outcome,[3],inactive
CC=CC(F)(F)C(F)(F)C(F)(F)F,outcome,[4],inactive
same,outcome,[5],inactive
same,outcome,[6],inactive
same,outcome,[7],inactive
same,outcome,[8],inactive
Oc1ccc(Cl)cc1Cc1cc(Cl)ccc1O,AC50,SERPINA7 (gene 6906),0.072 µM (active)
O=C(C=Cc1ccccc1)OCc1ccccc1,AC50,SERPINA7 (gene 6906),25.7 µM (active)
CCOC(=O)Cc1cccc2ccccc12,AC50,SERPINA7 (gene 6906),13.4 µM (active)
